In the supplement of paper PMC12669032:

What was measured:
Experiment in all cases: growth AUC relative to DMSO control (median of replicates) (fraction); higher = more growth (less inhibition), active = hit call of the paper
Details in all cases: 20 µM; 24 h;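 active = AUC reduced over 20% with Padj below 0.05 in at least 2 of 3 replicates; inactive = otherwise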
Akkermansia muciniphila = tested on: Akkermansia muciniphila
How it was run: (§1)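 Area under the growth curve was normalised to the plate median of solvent-only wells, except on the industrial chemical plate, where row and column medians were used. Curves came from gut bacterial monocultures grown anaerobically at 37 °C in mGAM with 20 µM compound (1% DMSO), starting at OD600 0.05 and read at OD600 every hour for 24 h. The minimum OD of each curve was set to 0, and values are medians of three biological replicates grown on separate days.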

Bacteroides caccae = tested on: Bacteroides caccae
How it was run: as §1

Bacteroides clarus = tested on: Bacteroides clarus
How it was run: as §1

Bacteroides dorei = tested on: Bacteroides dorei
How it was run: as §1

Bacteroides stercoris = tested on: Bacteroides stercoris
How it was run: as §1

[1] = tested on: Bacteroides thetaiotaomicron
How it was run: as §1

Bacteroides uniformis = tested on: Bacteroides uniformis
How it was run: as §1

[2] = tested on: Bifidobacterium longum subsp. longum
How it was run: as §1

Clostridium difficile = tested on: Clostridium difficile
How it was run: as §1

Collinsella aerofaciens = tested on: Collinsella aerofaciens
How it was run: as §1

Coprococcus comes = tested on: Coprococcus comes
How it was run: as §1

Escherichia coli ED1a = tested on: Escherichia coli ED1a
How it was run: as §1

Escherichia coli IAI1 = tested on: Escherichia coli IAI1
How it was run: as §1

Eubacterium rectale = tested on: Eubacterium rectale
How it was run: as §1

[3] = tested on: Fusobacterium nucleatum subsp. animalis
How it was run: as §1

Lactobacillus gasseri = tested on: Lactobacillus gasseri
How it was run: as §1

Lactobacillus paracasei = tested on: Lactobacillus paracasei
How it was run: as §1

Odoribacter splanchnicus = tested on: Odoribacter splanchnicus
How it was run: as §1

[4] = tested on: Parabacteroides distasonis
How it was run: as §1

Parabacteroides merdae = tested on: Parabacteroides merdae
How it was run: as §1

Measured: growth AUC

CC1(C)CCC(Cc2ccc(Cl)cc2)C1(O)Cn1cncn1 (stereo not given)
inactive: Akkermansia muciniphila 1.01 | Bacteroides caccae 0.874 | Bacteroides clarus 0.925 | Bacteroides dorei 0.98 | Bacteroides stercoris 1.35 | [1] 0.93 | Bacteroides uniformis 0.937 | [2] 1.03 | Clostridium difficile 0.973 | Collinsella aerofaciens 0.95 | Coprococcus comes 0.982 | Escherichia coli ED1a 0.971 | Escherichia coli IAI1 0.98 | Eubacterium rectale 0.8 | [3] 1.08 | Lactobacillus gasseri 0.976 | Lactobacillus paracasei 1.02 | Odoribacter splanchnicus 0.823 | [4] 0.927 | Parabacteroides merdae 0.918

C1=Cc2cccc3cccc1c23
inactive: Akkermansia muciniphila 1.01 | Bacteroides caccae 1.02 | Bacteroides clarus 0.996 | Bacteroides dorei 1.02 | Bacteroides stercoris 1.03 | [1] 1.01 | Bacteroides uniformis 1 | [2] 0.946 | Clostridium difficile 1 | Collinsella aerofaciens 0.995 | Coprococcus comes 1.01 | Escherichia coli ED1a 1.02 | Escherichia coli IAI1 1.01 | Eubacterium rectale 0.988 | [3] 1.02 | Lactobacillus gasseri 0.975 | Lactobacillus paracasei 1.04 | Odoribacter splanchnicus 0.99 | [4] 0.889 | Parabacteroides merdae 1.02

CNC(=O)Oc1ccc(N(C)C)c(C)c1
inactive: Akkermansia muciniphila 1.05 | Bacteroides caccae 0.855 | Bacteroides clarus 1.01 | Bacteroides dorei 0.983 | Bacteroides stercoris 1.41 | [1] 0.994 | Bacteroides uniformis 1 | [2] 0.979 | Clostridium difficile 0.99 | Collinsella aerofaciens 0.932 | Coprococcus comes 0.992 | Escherichia coli ED1a 1 | Escherichia coli IAI1 1.01 | Eubacterium rectale 1.06 | [3] 1.08 | Lactobacillus gasseri 0.909 | Lactobacillus paracasei 1 | Odoribacter splanchnicus 0.861 | [4] 0.977 | Parabacteroides merdae 0.986

O=C(O)c1nc(Cl)ccc1Cl
inactive: Akkermansia muciniphila 1.11 | Bacteroides caccae 1.01 | Bacteroides clarus 1.02 | Bacteroides dorei 1.03 | Bacteroides stercoris 1.11 | [1] 0.993 | Bacteroides uniformis 1.01 | [2] 1.03 | Clostridium difficile 0.975 | Collinsella aerofaciens 0.982 | Coprococcus comes 1.03 | Escherichia coli ED1a 0.995 | Escherichia coli IAI1 1.01 | Eubacterium rectale 0.952 | [3] 0.998 | Lactobacillus gasseri 1.09 | Lactobacillus paracasei 1.03 | Odoribacter splanchnicus 1.01 | [4] 1.03 | Parabacteroides merdae 1.03

O=c1[nH]c(Cl)c(Cl)cc1Cl
inactive: Akkermansia muciniphila 0.98 | Bacteroides caccae 1.04 | Bacteroides clarus 0.967 | Bacteroides dorei 0.991 | Bacteroides stercoris 1.05 | [1] 1.11 | Bacteroides uniformis 0.978 | [2] 0.981 | Clostridium difficile 0.95 | Collinsella aerofaciens 1.01 | Coprococcus comes 0.998 | Escherichia coli ED1a 0.952 | Escherichia coli IAI1 0.983 | Eubacterium rectale 0.991 | [3] 1.04 | Lactobacillus gasseri 0.928 | Lactobacillus paracasei 0.984 | Odoribacter splanchnicus 0.942 | [4] 0.921 | Parabacteroides merdae 1.01

CC(C)(C)N(NC(=O)c1ccc(Cl)cc1)C(=O)c1ccccc1
inactive: Akkermansia muciniphila 0.852 | Bacteroides caccae 0.973 | Bacteroides clarus 0.986 | Bacteroides dorei 0.983 | Bacteroides stercoris 1.02 | [1] 0.939 | Bacteroides uniformis 1.01 | [2] 1.04 | Clostridium difficile 1.11 | Collinsella aerofaciens 1.02 | Coprococcus comes 0.995 | Escherichia coli ED1a 1.01 | Escherichia coli IAI1 1.01 | Eubacterium rectale 1 | [3] 0.913 | Lactobacillus gasseri 1.09 | Lactobacillus paracasei 1.1 | Odoribacter splanchnicus 0.988 | [4] 0.96 | Parabacteroides merdae 0.97

ClC1(Cl)C2(Cl)C3(Cl)C4(Cl)C(Cl)(Cl)C5(Cl)C3(Cl)C1(Cl)C5(Cl)C24Cl (stereo not given)
inactive: Akkermansia muciniphila 0.866 | Bacteroides caccae 0.966 | Bacteroides clarus 0.972 | Bacteroides dorei 1.01 | Bacteroides stercoris 1.06 | [1] 1 | Bacteroides uniformis 0.937 | [2] 0.846 | Clostridium difficile 1 | Collinsella aerofaciens 0.94 | Coprococcus comes 0.986 | Escherichia coli ED1a 1.03 | Escherichia coli IAI1 0.989 | Eubacterium rectale 0.98 | [3] 0.997 | Lactobacillus gasseri 0.939 | Lactobacillus paracasei 0.897 | Odoribacter splanchnicus 0.982 | [4] 1.03 | Parabacteroides merdae 0.966

O=c1c2cc(F)ccc2nc(-n2cncn2)n1-c1ccc(Cl)cc1Cl
inactive: Akkermansia muciniphila 0.855 | Bacteroides caccae 0.976 | Bacteroides clarus 0.979 | Bacteroides dorei 1.05 | Bacteroides stercoris 1 | [1] 0.925 | Bacteroides uniformis 0.937 | [2] 0.791 | Clostridium difficile 1.12 | Collinsella aerofaciens 1.07 | Coprococcus comes 0.999 | Escherichia coli ED1a 0.987 | Escherichia coli IAI1 0.99 | Eubacterium rectale 0.963 | [3] 0.976 | Lactobacillus gasseri 1.05 | Lactobacillus paracasei 0.634 | Odoribacter splanchnicus 0.977 | [4] 1.02 | Parabacteroides merdae 0.93

CN1CSC(=S)N(C)C1
inactive: Akkermansia muciniphila 1.02 | Bacteroides caccae 1.01 | Bacteroides clarus 0.939 | Bacteroides dorei 1.03 | Bacteroides stercoris 0.942 | [1] 0.976 | Bacteroides uniformis 1.05 | [2] 1.01 | Clostridium difficile 0.976 | Collinsella aerofaciens 1.07 | Coprococcus comes 0.957 | Escherichia coli ED1a 0.991 | Escherichia coli IAI1 0.994 | Eubacterium rectale 1.06 | [3] 0.966 | Lactobacillus gasseri 1.07 | Lactobacillus paracasei 1.04 | Odoribacter splanchnicus 0.988 | [4] 0.991 | Parabacteroides merdae 0.976

CC#Cc1cc(C)nc(Nc2ccccc2)n1
inactive: Akkermansia muciniphila 1.08 | Bacteroides caccae 1.01 | Bacteroides clarus 0.991 | Bacteroides dorei 0.941 | Bacteroides stercoris 1 | [1] 0.945 | Bacteroides uniformis 0.975 | [2] 0.978 | Clostridium difficile 0.965 | Collinsella aerofaciens 0.995 | Coprococcus comes 1.01 | Escherichia coli ED1a 0.986 | Escherichia coli IAI1 0.973 | Eubacterium rectale 1.03 | [3] 1.1 | Lactobacillus gasseri 0.844 | Lactobacillus paracasei 0.983 | Odoribacter splanchnicus 1.06 | [4] 0.945 | Parabacteroides merdae 0.991

CC1(C(=O)Nc2ccc(O)c(Cl)c2Cl)CCCCC1
inactive: Akkermansia muciniphila 0.827 | Bacteroides caccae 0.986 | Bacteroides clarus 0.954 | Bacteroides dorei 0.995 | Bacteroides stercoris 0.952 | [1] 0.94 | Bacteroides uniformis 0.962 | [2] 0.978 | Clostridium difficile 0.98 | Collinsella aerofaciens 0.995 | Coprococcus comes 0.965 | Escherichia coli ED1a 1.01 | Escherichia coli IAI1 0.991 | Eubacterium rectale 0.973 | [3] 0.915 | Lactobacillus gasseri 1.03 | Lactobacillus paracasei 0.949 | Odoribacter splanchnicus 0.907 | [4] 1.05 | Parabacteroides merdae 0.993

CC(C)=CC1C(C(=O)OC(C#N)c2cccc(Oc3ccccc3)c2)C1(C)C (mixture of isomers)
inactive: Akkermansia muciniphila 0.826 | Bacteroides caccae 0.964 | Bacteroides clarus 0.994 | Bacteroides dorei 0.989 | Bacteroides stercoris 1.11 | [1] 1.01 | Bacteroides uniformis 1.06 | [2] 0.914 | Clostridium difficile 1 | Collinsella aerofaciens 0.935 | Coprococcus comes 0.983 | Escherichia coli ED1a 1 | Escherichia coli IAI1 0.967 | Eubacterium rectale 0.965 | [3] 0.921 | Lactobacillus gasseri 0.921 | Lactobacillus paracasei 1.23 | Odoribacter splanchnicus 1.01 | [4] 1 | Parabacteroides merdae 1

C=CCOC(=O)C(C)(C)OC(=O)c1cc(-n2c(=O)cc(C(F)(F)F)n(C)c2=O)ccc1Cl
inactive: Akkermansia muciniphila 1.14 | Bacteroides caccae 0.949 | Bacteroides clarus 1.01 | Bacteroides dorei 0.969 | Bacteroides stercoris 1.09 | [1] 0.974 | Bacteroides uniformis 0.975 | [2] 0.96 | Clostridium difficile 0.964 | Collinsella aerofaciens 0.961 | Coprococcus comes 1 | Escherichia coli ED1a 0.998 | Escherichia coli IAI1 1.02 | Eubacterium rectale 1.05 | [3] 1.09 | Lactobacillus gasseri 0.871 | Lactobacillus paracasei 1.01 | Odoribacter splanchnicus 0.913 | [4] 0.811 | Parabacteroides merdae 0.962

CP(=O)(O)CCC(N)C(=O)[O-].[NH4+] (stereo not given)
inactive: Akkermansia muciniphila 1.08 | Bacteroides caccae 1.04 | Bacteroides clarus 1.03 | Bacteroides dorei 0.977 | Bacteroides stercoris 1.2 | [1] 1 | Bacteroides uniformis 1.02 | [2] 1.02 | Clostridium difficile 1.01 | Collinsella aerofaciens 1.02 | Coprococcus comes 1.06 | Escherichia coli ED1a 1.02 | Escherichia coli IAI1 1.02 | Eubacterium rectale 1.08 | [3] 1.17 | Lactobacillus gasseri 0.944 | Lactobacillus paracasei 1.08 | Odoribacter splanchnicus 1.02 | [4] 1.1 | Parabacteroides merdae 1.03

C=CCN(CC=C)C(=O)C(Cl)Cl
inactive: Akkermansia muciniphila 0.976 | Bacteroides caccae 1.02 | Bacteroides clarus 1 | Bacteroides dorei 1.01 | Bacteroides stercoris 1.01 | [1] 0.99 | Bacteroides uniformis 0.985 | [2] 0.974 | Clostridium difficile 0.973 | Collinsella aerofaciens 0.978 | Coprococcus comes 1 | Escherichia coli ED1a 0.944 | Escherichia coli IAI1 0.986 | Eubacterium rectale 1.01 | [3] 0.965 | Lactobacillus gasseri 0.934 | Lactobacillus paracasei 0.999 | Odoribacter splanchnicus 1.02 | [4] 0.991 | Parabacteroides merdae 0.947

CCOP(=S)(OCC)Oc1cc(C)nc(N(CC)CC)n1
inactive: Akkermansia muciniphila 1.03 | Bacteroides caccae 0.926 | Bacteroides clarus 0.979 | Bacteroides dorei 0.976 | Bacteroides stercoris 0.938 | [1] 0.961 | Bacteroides uniformis 0.943 | [2] 1.01 | Clostridium difficile 1 | Collinsella aerofaciens 0.994 | Coprococcus comes 1.03 | Escherichia coli ED1a 0.996 | Escherichia coli IAI1 0.994 | Eubacterium rectale 0.969 | [3] 1.01 | Lactobacillus gasseri 1.02 | Lactobacillus paracasei 1.02 | Odoribacter splanchnicus 1.08 | [4] 0.845 | Parabacteroides merdae 0.963
